Measurements taken from PubChem BioAssay AID778 (Sanford-Burnham Center for Chemical Genomics, 2007).
In all, about 96,000 compounds went through this assay and about 20,000 (21%) were called active.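 Rule for the calls: active = CYP2C19 inhibition above a set limit at 5 µM in the primary screen (cut at about 50% in these data); inactive = the rest.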 These entries were drawn from the full list.

target: Cytochrome P450 2C19 (Homo sapiens) (UniProt P33261); assay: blockers of cytochrome P450 2C19 activity – biochemical, luminescence, ADME assay, primary screen (AID 778); details: CYP2C19 Supersomes, luciferin-H EGE luminescence, 30 min; at 5 µM; hits give high values;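 note: plate controls were negative control wells for no effect and 2.5 mM tranylcypromine positive control for full effect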
Sequence (P33261 whole entry, looked up): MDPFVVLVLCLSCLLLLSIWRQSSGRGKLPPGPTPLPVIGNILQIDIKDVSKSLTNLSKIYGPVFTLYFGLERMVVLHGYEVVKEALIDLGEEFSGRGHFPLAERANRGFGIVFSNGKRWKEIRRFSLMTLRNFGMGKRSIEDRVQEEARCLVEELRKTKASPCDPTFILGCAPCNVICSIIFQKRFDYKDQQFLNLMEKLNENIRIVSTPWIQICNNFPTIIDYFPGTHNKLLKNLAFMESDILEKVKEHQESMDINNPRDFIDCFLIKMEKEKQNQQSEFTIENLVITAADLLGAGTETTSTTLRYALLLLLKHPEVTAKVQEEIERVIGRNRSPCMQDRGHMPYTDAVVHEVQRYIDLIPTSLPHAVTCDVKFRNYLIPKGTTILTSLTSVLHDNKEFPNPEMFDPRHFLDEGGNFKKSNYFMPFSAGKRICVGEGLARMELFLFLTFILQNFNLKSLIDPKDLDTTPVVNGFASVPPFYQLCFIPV

inhibition, inactive:
Cc1ccccc1-c1ccc(Nc2ccc(C(=O)N3CCOCC3)cc2)nn1 34.2%
CCCC(=O)N1CCc2[nH]c3ccccc3c2C1 25.3%
CC(C)C1C2=C(CC(C)(C)CC2=O)ON1c1ccccc1 (configuration not stated) 34.7%
O=C(C(c1ccccc1)c1ccccc1)N1CCN(CC(O)COc2ccccc2)CC1 (configuration not stated) 41.9%
COc1ccccc1NC(=O)CN1CCN(S(=O)(=O)c2ccc(Br)cc2)CC1 34%
O=C(c1cn(-c2ccccc2)nc1-c1cccnc1)N1CCCCC1 40.6%
CCCS(=O)(=O)N1CCC(C(=O)NCCCN(C)Cc2ccccc2)CC1 6.8%
O=C(Cc1ccccc1)n1nc(-c2ccccc2)nc1NCc1ccco1 15.9%
COc1ccc(C2SCCN2S(=O)(=O)c2ccccc2)cc1OC (configuration not stated) 48.2%
CCCc1[nH]nc2c1C(c1ccc(Br)s1)C(C#N)=C(N)O2 (configuration not stated) 34.4%
CCc1nc(N2CCN(c3nc(C)cc(C)n3)CC2)c2oc3ccccc3c2n1 8.3%
O=C(Nc1ccc(S(=O)(=O)N2CCCCC2)cc1)c1cnccn1 9.9%
O=C(CCCOc1ccccc1)Nc1cccc(C(=O)O)c1 1.2%
CC(=O)Cc1nsc(NC(=O)c2csc3c2CCCC3)n1 42.6%
CCn1cc(C(=O)NCC2CCCO2)c(=O)c2cc(S(=O)(=O)N3CCCCC3)ccc21 (configuration not stated) 13.6%
Cc1nc2ccc(NC(=O)N3CCC(c4ccccc4)C3)cc2nc1C (configuration not stated) 28.5%
CC(C)(C)n1nnnc1C(c1ccc(F)cc1)N1CCN(Cc2ccc3c(c2)OCO3)CC1 (configuration not stated) 25.1%
O=C(NCCC1=CCCCC1)C1CCN(Cc2cnn(-c3ccccc3)c2-n2cccc2)CC1 25.4%
Cc1ccc(-c2ccnc3nc(Sc4ncc(C(F)(F)F)cc4Cl)nn23)cc1 0%
CSC1=NCCN1C(=O)c1ccc(S(=O)(=O)N2CCOCC2)cc1 13.3%
CCCCNc1nc2ccccc2nc1NS(=O)(=O)c1cccs1 2.4%
CC1=C(C(=O)Nc2ccc(Cl)cc2)C(c2ccco2)NC(=O)N1 (configuration not stated) 18.4%
CCOC(=O)c1cccc(NC(=O)CCn2nnc3ccccc32)c1 23.3%
O=C(CCN1C(=O)COc2ccccc21)NCCCN1CCN(c2ccc(F)cc2)CC1 -10.1%
COc1ccc(C(C)=O)cc1CN1C(=O)NC2(CCCCC2C)C1=O (configuration not stated) 33.8%
CCC(c1nnnn1Cc1ccco1)N(CCc1ccccc1)Cc1cc2cccc(C)c2[nH]c1=O (configuration not stated) 38.3%
CC(C)CNS(=O)(=O)c1ccc(OCC(=O)Nc2ccc3c(c2)OCO3)c(Cl)c1 -1%
CN1c2ccccc2-c2nc3ccccc3n2C1c1ccco1 (configuration not stated) 14.2%
COc1cccc(Nc2ncccc2C(=O)O)c1 -9.2%
CCN(CC)C(=O)CSc1nnc(C2CCCCC2)o1 8.6%
COc1ccc(CNC(=O)C2CCN(S(=O)(=O)N3CCOCC3)CC2)cc1 -11.9%
Nc1nc2n(n1)C(c1ccco1)CC(c1ccc(Cl)c(Cl)c1)N2 (configuration not stated) 31%
O=C(OC1CCCCC1=O)c1cccc(S(=O)(=O)NCc2ccccc2)c1 (configuration not stated) 41.1%
N=c1c2c3c(sc2ncn1CCCN1CCOCC1)CCCCC3 7.8%
COc1ccc2c(c1OC)C(=O)c1ccccc1C2=O 17%
Cc1cc(Cl)c(S(=O)(=O)Nc2ccc3c(c2)OCCO3)cc1OCC(N)=O 15.3%
O=C(Nc1cc2c3c(c1)C1CCCC1CN3CC1CCCC21)c1ccc([N+](=O)[O-])cc1 (configuration not stated) 28.2%
CCOC(=O)c1c(NC(=O)c2ccc(N3CCOCC3)c([N+](=O)[O-])c2)sc(C)c1C 2.9%
Cn1c(C(=O)NCCN2CCc3ccccc3C2)cc2c(=O)[nH]c3ccccc3c21 14.8%
O=C(Cc1cccs1)N1CCCC(c2nc(-c3ccc(S(=O)(=O)N4CCCC4)cc3)no2)C1 (configuration not stated) 7.4%
COc1ccccc1C(=O)NN1C(=O)C2C3C=CC(O3)C2C1=O (configuration not stated) -6.1%
N#Cc1ccccc1-n1c(N)c(C(=O)N2CCCC2)sc1=S 17.2%
COc1cccc(N2CCN(C3CC(=O)N(c4ccc(Cl)cc4)C3=O)CC2)c1 (configuration not stated) -17.1%
COc1ccc2[nH]c(=O)c(CNc3ccc(C)c(C)c3)cc2c1 24%
COc1cc2c(cc1NC(=O)CN1CCN(S(=O)(=O)c3ccc(F)cc3)CC1)oc1ccccc12 11.9%
CN(C)S(=O)(=O)c1ccc(NC(=O)COC(=O)c2n[nH]c3ccccc23)cc1 -17.2%
Nc1c(C(=O)NCc2ccccc2)nnn1Cc1cccc(Cl)c1 6.4%
COc1ccc(C(=O)CN(C(=O)c2ccc(Cl)cc2)N2C(=O)c3ccccc3C2=O)cc1 36%
CCSc1ncnc2c(C#N)c3n(c12)CCCCC3 5.8%
CN1CCN(Cc2nc3c(c(=O)n(C)c(=O)n3C)n2Cc2cccc3ccccc23)CC1 -17.1%
Cc1ccc(CNC(=O)C2CC(=O)N(C3CCCCCCC3)C2)cc1 (configuration not stated) -2.5%
CCN(CC)CCN1C(=O)C(=O)/C(=C(/O)c2cnn(-c3ccccc3)c2C)C1c1cccs1 (configuration not stated) -2%
COc1cccc2c1OCC(C(=O)NCc1ccc(Cl)cc1Cl)=C2 28.2%
O=C(CC1NCCNC1=O)Nc1ccc(Oc2ccccc2)cc1 (configuration not stated) -0.6%
CC1CC(C)CN(S(=O)(=O)c2cccc(C(=O)N3C(=O)c4cccc(N)c4C3=O)c2)C1 (configuration not stated) 5.9%
O=S1(=O)C=C(SCCN2CCCC2)c2ccccc21 28.3%
COC(=O)[C@H](Cc1ccccc1)NC(=O)N1CC(C)OC(C)C1 (some centres not stated) 8.3%
N=C(N)SCc1cccc2ccccc12 -3.6%
CCOC(=O)c1c(-c2ccc(C)cc2C)csc1NC(=O)CSc1nnnn1C 27.2%
Cc1ccc(SCCC(=O)OCC(=O)Nc2ncc(Cl)cc2Cl)cc1 24%
CCc1nc2oc3ccccc3c(=O)c2c(=O)n1Cc1ccc(OC)cc1 -0.6%
CCNC(=O)N1CCNC(=O)C1CC(=O)Nc1ccc(C(=O)OCC)cc1 (configuration not stated) 3.6%
CC(C)OCCCNC(=O)C1CC(=O)N(C2CCCCCCC2)C1 (configuration not stated) -8.7%
CC1=C(C(=O)Nc2ccccc2)C(c2ccco2)C(C#N)=C(SCC(N)=O)N1 (configuration not stated) 2.2%
Cc1ccc(NC(=O)N2CCC(C(=O)NCc3ccc(F)cc3)CC2)cc1 4.7%
N#CCCn1cnc2ccccc21 1.7%
Cn1c(=O)c2c(nc(OCc3cccnc3)n2Cc2ccccc2)n(C)c1=O 16.8%
ONC(=Nc1ccccc1)c1ccccc1Cl 32.8%
Cc1c(C#N)c(NC(=O)c2ccccc2)n(Cc2ccccc2)c1C 22.6%
O=C(NC(=O)c1ccccc1)NC(=O)c1ccccc1 21.7%
O=S(=O)(c1ccc(Br)cc1)c1nc(-c2ccccc2)oc1NCc1cccnc1 18.4%
CN(CCCNC(=O)CN1C(=O)CC(C)(C)S(=O)(=O)c2ccccc21)C1CCCCC1 9.9%
COc1ccccc1C(=O)N1CCNC(=O)C1CC(=O)Nc1ccc(Cl)cc1 (configuration not stated) 12.1%
COc1cc(C2C(C(=O)Nc3ccc(F)cc3)=C(C)Nc3nc(CCCO)nn32)cc(OC)c1OC (configuration not stated) 11.1%
CCCSc1nsc(N)n1 15.5%
CCCCN(CCCC)C(=O)CCS(=O)(=O)c1ccc2c(c1)n(C)c(=O)c(=O)n2C 3.1%
CC1CN(c2nc(-c3ccccc3)nnc2-c2ccccc2)CC(C)O1 (configuration not stated) -3.1%
O=C(O)c1cccc2c1C(=O)N(C1CCCCC1)C2 -19.3%
CCc1ccc(CNC(=O)CCc2nc(-c3cccs3)no2)cc1 37.6%
Cc1noc(C)c1C(=O)N1CCOCC1 -2.1%
Clc1ccc(-c2cc(COc3ccccc3)no2)cc1Cl 10.4%

inhibition, active:
c1ccc2c(-c3nn4nnnc4c4ccccc34)cccc2c1 78.9%
Cc1ccc(S(=O)(=O)Nc2ccc3ncccc3c2)cc1 89.8%
COc1ccc(S(=O)(=O)Nc2ccc3oc(C)c(C(C)=O)c3c2)cc1 67.4%
COc1cc(N=Cc2c(O)[nH]c3ccccc23)cc(OC)c1OC 63.9%
OC(c1ccccc1)c1nccn1Cc1ccccc1 (configuration not stated) 81.9%
Cc1ccc(/C=N/NC(=O)Cn2nc(C)c(Br)c2C)o1 50.5%
O=c1c2ccccc2nnn1CSc1nc2sc3c(c2c(=O)n1CC1CCCO1)CCC3 (configuration not stated) 56.4%
COC(=O)c1ccc(CN(c2ccccc2OC)S(=O)(=O)c2cccs2)o1 98.5%
CCn1c(SCC(=O)Nc2cc(C)c(Cl)cc2OC)nnc1-c1ccco1 70.6%
Cc1[nH]c(=O)c(C(=O)/C=C/c2ccccc2)c2c1CCCC2 80.5%
CSc1ccc(S(=O)(=O)Nc2cccc(F)c2)cc1 99.4%
COc1ccc(NC(=O)CC2COc3ccccc3O2)c(OC)c1 (configuration not stated) 85.5%
Cc1ccc(-n2nc3c(c2NC(=O)CCC2CCCCC2)CS(=O)C3)cc1 (configuration not stated) 80.4%
CCOc1ccc(C(CCc2ccccc2)NC(=O)c2ccc(OC)c(OC)c2)cc1OCC (configuration not stated) 56.7%
CC(C)Cn1cnc2c1c(=O)n(CC(O)c1ccccc1)c(=O)n2CC(C)C (configuration not stated) 58.8%
COc1ccccc1-n1cnc2cc(NS(=O)(=O)c3ccccc3)ccc21 64.8%
CCOc1cccc(-n2nnnc2-c2ccc(OC)cc2)c1 100%
FC(F)(F)c1cc(-c2ccco2)nc(NCc2ccc(Cl)cc2)n1 57%
ONC(=Nc1ccc(Cl)cc1)c1ccccc1Cl 84.3%
C=CCNC(=O)c1cc2nc(C3CC3)cc(C(F)F)n2n1 51.2%
O=C(Nc1ccccc1N1CCN(c2ccccc2)CC1)c1cccc(F)c1 79.2%
